In the library only some 4.3% were active in any assay of this set; here they are far more common.
Wnt bcat act – activates Wnt/beta-catenin signaling in a reporter cell assay; activator, plate reader; activation, % at 9.35 µM; 300,000 tested, 1.2% active; in the data active = activation above about 30%, passing the limit was not always enough; inconclusive = no clear call, values can overlap the other calls;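 note: 0% = neutral control wells and 100% = positive control wells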
MITF TRPM1 HTS – activators of MITF-driven TRPM1 promoter activity in SK-MEL-5 cells. SK-MEL-5 TRPM1-promoter luciferase, 24 h; % of positive control, neutral wells = 0. activation, % at 12.5 µM. 300,000 tested, 0.75% active;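 active = mean activation of at least 80% with every replicate also reaching 80%; inconclusive = mean reaches 80% but some replicate falls short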;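 note: 0% = neutral control wells and 100% = parthenolide positive control wells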
FGF22 binding – FGF22 (human) thermal shift binding; AID 651658; 340,000 tested, 1.5% active; recombinant FGF22 thermal shift, SYPRO orange fluorescence; percent of sucrose octasulfate shift, DMSO zero; activity (Tm shift, normalised), % at 9.99 µM; Q9HCT0;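 active = mean Tm shift, scaled 0 neutral to 100 positive control, at about 1.3% or above, every replicate too, limit read from the data; inconclusive = no clear call, values can overlap the other calls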
Target sequence (Q9HCT0 whole entry, looked up): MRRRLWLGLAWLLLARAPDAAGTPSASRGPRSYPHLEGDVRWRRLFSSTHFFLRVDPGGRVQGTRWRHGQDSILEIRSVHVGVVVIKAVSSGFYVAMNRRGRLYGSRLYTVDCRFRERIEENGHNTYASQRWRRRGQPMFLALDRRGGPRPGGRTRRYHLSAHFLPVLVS
SMARCA2 activ – activators of SMARCA2 function. activation, % at 9.1 µM. MG213 cells, MMTV-luciferase reporter, dexamethasone, overnight. 370,000 tested, 1% active; in the data active = activation above about 7.8%;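 note: 0% = vehicle wells and 100% = reference activator wells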
AF4-AF9 inh – MLL-AF4/AF9 protein interaction inhibition | P42568 | AlphaScreen, biotin-AF4 peptide binding to FLAG-AF9 | inhibition, % at 10 µM | 350,000 tested, 0.47% active;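 active = every replicate reaching a set inhibition limit, whatever the replicate mean, cut at about 25% in these data; inconclusive = mean inhibition reaches that limit but some replicates miss it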;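 note: 0% = plate neutral control median and 100% = total signal loss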
esBAF inh – blocks esBAF chromatin remodeling in mouse ES cells | Bmi1-luciferase knock-in reporter, 24 h; 100% = twice the neutral-well signal | reporter increase, % at 12.5 µM | 350,000 tested, 2% active; in the data active = activation above about 40%; inconclusive = no clear call, values can overlap the other calls;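 note: 0% = median of the plate's neutral control wells and 100% = double that signal; a rise in the Bmi1 reporter signal indicates esBAF inhibition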
Numbers without * were called inactive; ? = inconclusive; / = no result given.

SMILES | Wnt bcat act | MITF TRPM1 HTS | FGF22 binding | SMARCA2 activ | AF4-AF9 inh | esBAF inh
CCC(=O)N1[C@H](CO)[C@H](c2ccccc2)C12CN(C(=O)Cc1ccccc1)C2 | / | / | 0 | / | -1 | /
COCCNC(=O)COc1ncnc2scc(-c3ccc(F)cc3)c12 | 2 | -10 | 43* | -3 | -2 | /
CCOC(=O)C1(CC2CC2)CCN(Cc2cn[nH]c2-c2cccc(F)c2)CC1 | 1 | 4 | 44* | -1 | 3 | /
CC(=O)Nc1nc2ccc(Br)cc2s1 | / | 24 | / | 2 | / | 62*
COc1ccc2nc(N3CCCCC3)c(C#N)cc2c1 | 44* | / | / | 0 | / | ?
CC(=O)c1ccc(N=Nc2ccc(C)cc2)cc1 | 6 | 1 | 0 | 4 | 11 | /
O=C(CCl)Nc1ccc(N2CCCCCC2)cc1 | 2 | 10 | -1 | 2 | 51* | 9
O=C(Nc1ccc(Cl)c(Cl)c1)Nc1ccccn1 | 37* | 73 | 0 | 2 | -19 | 67*
O=C(Nc1ccc2c(c1)OCCO2)c1c(Cl)cccc1Cl | 0 | / | 1 | -1 | 1 | 10
c1ccc(-c2onc3cc4c(cc23)OCCO4)cc1 | / | 106* | / | 8 | / | 68*
NC(=O)COc1ncnc2scc(-c3ccc(F)cc3)c12 | 0 | -7 | 0 | -4 | -2 | /
C[C@@H]1CN([C@@H](C)CO)C(=O)c2cc(NC(=O)Nc3ccccc3)ccc2O[C@@H](C)CCCCO[C@H]1CN(C)C(=O)C1CCCCC1 | / | / | 0 | / | -2 | 1
Cn1cnc2cc(NC(=O)c3ccc(Cl)cc3)ccc21 | 19 | 55 | 0 | 5 | -4 | 54*
CCNc1nc(SCC(=O)Nc2ccc(Cl)c(Cl)c2)nc(N(C)C)n1 | -2 | -12 | 45* | -6 | 0 | -8
COCCCNC(=O)CN(CCc1ccccc1)S(=O)(=O)c1ccccc1 | -3 | 11 | 0 | -3 | -3 | /
CSc1ccccc1NC(=O)c1cnc2scc(C)n2c1=O | 0 | 41 | 0 | 1 | -8 | 20
Cc1ccc(NC(=O)NCCN2C(=O)C3C4C=CC(C4)C3C2=O)cc1 (stereo not drawn) | 22 | 47 | 0 | 3 | -4 | 20
CCOC(=O)c1cc2c(=O)c3cc(C)ccc3oc2nc1C | / | 28 | / | / | / | /
Nc1sc(-c2ccccc2)cc1C(=O)NCCc1ccc(Cl)cc1 | -3 | / | 0 | 2 | -3 | /
CC(=O)c1sc(NC(=O)c2ccc(C)c(C)c2)nc1C | 16 | 64 | 44* | 6 | -5 | /
O=C(CCS(=O)(=O)Cc1ccccc1)Nc1ncc([N+](=O)[O-])s1 | 19 | 45 | 0 | 0 | -2 | 42*
COc1ccc(NC(=O)Nc2ccc3nccnc3c2)cc1 | / | 96* | / | 7.9* | / | 55*
COc1ccc(C(=O)OCC(=O)N2C(C)CCCC2C)cc1[N+](=O)[O-] (stereo not drawn) | -1 | 1 | 43* | -3 | 4 | /
C=CCN(C(=O)c1oc2c(Cl)cc(C)cc2c1C)C1CCS(=O)(=O)C1 (stereo not drawn) | 29 | 111* | 0 | 4 | -3 | 64*
O=C(NCc1ccc(F)cc1)c1cccs1 | 0 | 2 | 0 | 1 | -2 | -5
COc1cccc(S(=O)(=O)N[C@@H]2C=C[C@H](CC(=O)NC3Cc4ccccc4C3)O[C@@H]2CO)c1 | / | / | 0 | / | -5 | /
O=C(NCc1nnc(SCC(=O)N2CCc3ccccc32)o1)c1ccco1 | -5 | 7 | 43* | 0 | -2 | -7
CC1OC1c1ccc(-c2ccc(C3OC3C)cc2)cc1 (stereo not drawn) | 18 | 90* | 0 | 3 | 1 | 77*
Cc1ccc(NC(=O)CN2C(=O)N/C(=C/c3cc(C)n(-c4ccc(C(=O)O)cc4)c3C)C2=O)cc1 | -16 | -8 | 1 | 2 | 2 | /
CCOC(=O)C1CCN(C(=O)Cn2cnc3sc(C)c(S(=O)(=O)N4CCCCC4)c3c2=O)CC1 | -2 | -3 | 0 | -2 | -9 | 3

Bioassay records (PubChem)
